# Laboratory results taken from PubChem BioAssay (NCATS).
# Values joined by “and” are separate entries in the source; they are usually repeats but may differ in a detail not shown here. Identical values can stand only once. Results filed as inconclusive are left out. Some structures have more than one record in an assay (separate samples or runs), and their calls can disagree. Active and inactive are the calls of the source. Unless noted, calls follow the shape of the dose curve; as a rule, active = well fitted curve in the direction sought with a large enough effect; inconclusive = small, poorly fitted or top-dose-only effect, or another doubt; inactive = no such curve, though single readings can be large; an effect the other way counts as inactive or inconclusive.
# What was measured:
# [1] = target: Cytochrome P450 2C9 (Homo sapiens) (UniProt P11712); experiment: qHTS Assay for Inhibitors and Substrates of Cytochrome P450 2C9 (AID 883); also: nearly all actives have a fitted effect of over 60% in size; also: potency is read from the fitted curve at half-maximal effect; as to activity change, negative = inhibition: % is scaled to controls: 0 for no effect and ±100 for the full control effect
# Sequence of Cytochrome P450 2C9 (Homo sapiens) (P11712 whole entry, looked up): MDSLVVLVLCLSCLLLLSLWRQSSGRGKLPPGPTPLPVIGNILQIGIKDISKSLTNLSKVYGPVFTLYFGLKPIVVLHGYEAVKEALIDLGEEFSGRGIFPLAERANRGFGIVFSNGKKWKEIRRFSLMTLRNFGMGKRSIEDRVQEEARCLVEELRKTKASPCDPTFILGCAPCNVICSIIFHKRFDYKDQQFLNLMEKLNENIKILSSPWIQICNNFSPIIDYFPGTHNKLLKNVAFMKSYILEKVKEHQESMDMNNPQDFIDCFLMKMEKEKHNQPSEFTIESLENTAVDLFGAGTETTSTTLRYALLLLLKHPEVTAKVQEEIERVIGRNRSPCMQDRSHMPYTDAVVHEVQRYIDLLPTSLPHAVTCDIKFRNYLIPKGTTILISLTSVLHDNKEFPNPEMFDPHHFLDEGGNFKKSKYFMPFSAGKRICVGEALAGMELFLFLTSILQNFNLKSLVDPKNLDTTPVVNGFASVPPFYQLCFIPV
# In short: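 Signal: luciferase luminescence reporting luciferin produced by CYP2C9. Conditions: 10nM enzyme, Luciferin-H 100uM at KM, 25mM KPO4, 37C, 60 min NADPH-driven reaction. Reference: 57uM sulphaphenazole as 100% inhibition.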
# [2] = target: Cytochrome P450 3A4 (Homo sapiens) (UniProt P08684); experiment: qHTS Assay for Inhibitors and Substrates of Cytochrome P450 3A4 (AID 884); also: nearly all actives have a fitted effect of over 50% in size; also: potency is read from the fitted curve at half-maximal effect; as to activity change, negative = inhibition: % is scaled to controls: 0 for no effect and ±100 for the full control effect
# Sequence of Cytochrome P450 3A4 (Homo sapiens) (P08684 whole entry, looked up): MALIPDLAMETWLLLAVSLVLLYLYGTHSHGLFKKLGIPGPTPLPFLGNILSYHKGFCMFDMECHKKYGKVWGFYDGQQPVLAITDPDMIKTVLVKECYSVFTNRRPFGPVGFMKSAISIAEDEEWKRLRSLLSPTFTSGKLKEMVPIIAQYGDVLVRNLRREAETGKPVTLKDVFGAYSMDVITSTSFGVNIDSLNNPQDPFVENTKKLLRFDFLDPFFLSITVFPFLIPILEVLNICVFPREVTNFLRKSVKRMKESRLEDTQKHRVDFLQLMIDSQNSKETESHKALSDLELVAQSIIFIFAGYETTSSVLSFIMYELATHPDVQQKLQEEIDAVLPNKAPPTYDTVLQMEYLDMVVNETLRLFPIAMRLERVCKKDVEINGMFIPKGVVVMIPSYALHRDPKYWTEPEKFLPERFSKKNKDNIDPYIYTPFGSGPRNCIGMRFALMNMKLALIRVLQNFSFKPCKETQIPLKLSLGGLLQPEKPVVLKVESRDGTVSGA
# In short: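 Luminescent readout of luciferin produced by CYP3A4 (20 nM) dealkylation of Luciferin-PPXE, 25 uM (its KM). NADPH-driven reaction ran 60 min at RT after 10 min compound preincubation; data scaled to 57 uM ketoconazole as 100% inhibition.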
# [3] = target: Cytochrome P450 3A4 (Homo sapiens) (UniProt P08684); experiment: qHTS Assay for Activators of Cytochrome P450 3A4 (AID 885); also: nearly all actives have a fitted effect of over 65% in size
# In short: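 Activators are scored by enhanced luminescence from CYP3A4 conversion of luciferin-PPXE (25uM, equal to KM) to luciferin, after 60 min at RT with an NADPH-regenerating system.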
# [4] = target: Cytochrome P450 2D6 (Homo sapiens) (UniProt P10635); experiment: qHTS Assay for Inhibitors and Substrates of Cytochrome P450 2D6 (AID 891);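 also: luciferin methyl ether substrate demethylated by CYP2D6 with NADPH regeneration; % is scaled to controls: 0 for no effect and ±100 for the full control effect; nearly all actives have a fitted effect of over 60% in size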
# Sequence of Cytochrome P450 2D6 (Homo sapiens) (P10635 whole entry, looked up): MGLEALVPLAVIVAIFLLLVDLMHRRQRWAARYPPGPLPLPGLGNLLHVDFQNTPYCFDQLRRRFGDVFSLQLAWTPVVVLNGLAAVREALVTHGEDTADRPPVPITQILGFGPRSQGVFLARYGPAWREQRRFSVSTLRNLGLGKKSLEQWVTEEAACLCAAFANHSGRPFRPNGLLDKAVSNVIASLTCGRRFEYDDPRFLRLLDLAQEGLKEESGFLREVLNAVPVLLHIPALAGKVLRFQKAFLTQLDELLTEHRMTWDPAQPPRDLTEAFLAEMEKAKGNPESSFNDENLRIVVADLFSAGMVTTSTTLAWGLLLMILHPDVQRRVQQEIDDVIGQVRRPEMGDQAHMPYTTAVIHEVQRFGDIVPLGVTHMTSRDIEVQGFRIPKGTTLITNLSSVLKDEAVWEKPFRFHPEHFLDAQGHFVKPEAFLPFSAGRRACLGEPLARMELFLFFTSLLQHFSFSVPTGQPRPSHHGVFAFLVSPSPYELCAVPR
# In short: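 Luminescent read-out of luciferin formed by 5 nM human CYP2D6 demethylating 30 uM Luciferin-ME EGE (Km level) over 60 min at room temperature after NADPH regeneration addition. Data normalized to full inhibition by 1.43 uM quinidine.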
# [5] = target: Cytochrome P450 2C19 (Homo sapiens) (UniProt P33261); experiment: qHTS Assay for Inhibitors and Substrates of Cytochrome P450 2C19 (AID 899); also: % is scaled to controls: 0 for no effect and ±100 for the full control effect; nearly all actives have a fitted effect of over 60% in size
# Sequence of Cytochrome P450 2C19 (Homo sapiens) (P33261 whole entry, looked up): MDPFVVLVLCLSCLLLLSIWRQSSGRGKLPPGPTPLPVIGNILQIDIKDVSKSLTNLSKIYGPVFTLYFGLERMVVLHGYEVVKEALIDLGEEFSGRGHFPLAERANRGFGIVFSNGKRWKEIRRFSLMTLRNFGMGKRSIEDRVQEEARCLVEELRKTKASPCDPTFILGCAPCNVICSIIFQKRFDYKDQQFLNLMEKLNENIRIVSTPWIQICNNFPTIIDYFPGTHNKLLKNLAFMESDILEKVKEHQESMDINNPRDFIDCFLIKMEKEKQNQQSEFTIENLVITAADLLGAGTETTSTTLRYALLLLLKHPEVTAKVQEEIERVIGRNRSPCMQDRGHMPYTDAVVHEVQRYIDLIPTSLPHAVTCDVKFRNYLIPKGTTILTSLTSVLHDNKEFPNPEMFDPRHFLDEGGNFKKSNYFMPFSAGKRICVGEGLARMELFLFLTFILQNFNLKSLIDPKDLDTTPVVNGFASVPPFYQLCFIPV
# In short: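 Signal comes from luciferase acting on luciferin released by CYP2C19-mediated hydroxylation of Luciferin-H EGE, 10uM (KM). Assay mix: 5nM enzyme, 50mM KPO4; 60 min at 37C with NADPH regeneration. Data normalized against 57uM ketoconazole.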
# [6] = qHTS profiling of the MIPE4 collection as inhibitors of Plasmodium falciparum (3D7) proliferation (AID 743344; call rule not given here;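 also: scaled between DMSO vehicle wells and 0.29 µM artemisinin as full inhibition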); conditions: P. falciparum 3D7 in erythrocytes, SYBR Green DNA fluorescence, 72 h; at 28.5 µM (top of the series)
# In short: (§1)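 Parasite DNA was quantified by SYBR Green I fluorescence (ex 485, em 535 nm) after overnight lysis in saponin/Triton buffer at room temperature. Cultures at 0.3% parasitemia and 2.5% hematocrit were first exposed to compound for 72 h at 37 C; signals were normalised to artemisinin (0.29 uM) and vehicle wells.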
# [7] = qHTS profiling of the MIPE4 collection as inhibitors of Plasmodium falciparum (DD2) proliferation (AID 743345; call rule not given here); conditions: P. falciparum Dd2 in erythrocytes, SYBR Green DNA, 72 h; at 28.5 µM (top of the series)
# In short: as §1
# [8] = qHTS profiling of the MIPE4 collection as inhibitors of Plasmodium falciparum (DD2) proliferation (Rep 2) (AID 743346; call rule not given here); conditions: P. falciparum Dd2 in erythrocytes, SYBR Green DNA, 72 h; at 28.5 µM (top of the series)
# In short: as §1
# [9] = qHTS profiling of the MIPE4 collection as inhibitors of Plasmodium falciparum (HB3) proliferation (AID 743347; call rule not given here;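 also: plate controls were DMSO vehicle wells for no effect and artemisinin wells for full effect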); conditions: P. falciparum HB3 in erythrocytes, SYBR Green DNA, 72 h; at 28.5 µM (top of the series)
# In short: as §1
structure (smiles),measurement,setting,value
COc1ccc(-c2ccc3c(n2)CCCN3C[C@H](O)CN2CCCc3nc(C)c(C)cc32)cc1,Potency,[1],3.98 µM (active)
C=C(C)C(=O)OCC1CN2C(CCC(C)C2c2ccc(Br)cc2)C(=O)O1 (centres undefined),Potency,[1],inactive
same,Potency,[2],3.16 µM (active)
same,"activity change, negative = inhibition",[2],-21.6% [at 11.4 µM] (inactive)
same,"activity change, positive = activation",[3],-55% [at 11.4 µM] (inactive) and -73.8% [at 11.4 µM] (inactive)
same,Potency,[4],inactive
same,Potency,[5],inactive
C[C@H]1C[C@H]2C3CCC4=CC(=O)C=C[C@@]4(C)[C@@]3(Cl)[C@@H](O)CC2(C)[C@@]1(OC(=O)c1ccco1)C(=O)CCl (some centres undefined),"parasite growth, % of DMSO control",[6],5.13%
same,"parasite growth remaining, % of DMSO control (lower = more inhibition)",[7],6.79%
same,"parasite growth, % of control (lower = inhibition)",[8],16.7%
same,"growth, % of control",[9],5.44%
O=C1C[C@@H](O)[C@@H](O)[C@H]2[C@@H]3C(=O)N(Cc4ccccc4)C(=O)[C@@H]3CC[C@H]12,Potency,[1],inactive
COC(=O)NC(/C(C(=O)OC)=C(\C)NCc1ccccc1)c1cccc(F)c1 (centres undefined),Potency,[1],inactive
same,"activity change, negative = inhibition",[2],-19.8% [at 11.4 µM] (inactive)
COc1ccc(C#CC2C=CC(OC(C)=O)C(COC(C)=O)O2)cc1 (centres undefined),Potency,[1],inactive
same,Potency,[2],2.51 µM (active)
same,"activity change, negative = inhibition",[2],-3.53% [at 11.4 µM] (inactive)
same,Potency,[4],inactive
same,Potency,[5],inactive
COc1ccc(OC[C@@H](CO)OC)cc1,Potency,[1],inactive
COc1ccc(S(=O)(=O)N(CCO)c2ccccc2CN(C)CC=Cc2ccc(Cl)cc2)cc1,"parasite growth, % of DMSO control",[6],6.17%
same,"parasite growth remaining, % of DMSO control (lower = more inhibition)",[7],26.4%
same,"parasite growth, % of control (lower = inhibition)",[8],18.1%
same,"growth, % of control",[9],9.71%
C[C@H]1CCN(C(=O)CC#N)C[C@H]1N(C)c1ncnc2[nH]ccc12,"parasite growth, % of DMSO control",[6],69.9%
same,"parasite growth remaining, % of DMSO control (lower = more inhibition)",[7],98.8%
same,"parasite growth, % of control (lower = inhibition)",[8],51.2%
same,"growth, % of control",[9],114%
COC(=O)[C@H](CCSC)NC(=O)C/C=C\[C@@H](C)CO,Potency,[1],inactive
CCOC(=O)N/N=C1/C[C@@H](O)[C@@H](O)[C@@H]2[C@@H]3C(=O)N(c4cccc(Oc5ccccc5)c4)C(=O)[C@H]3CC[C@@H]12,Potency,[1],inactive
COC(=O)C1=C(C)N(Cc2ccccc2)C2=C(C(C)=O)C(c3ccccc3)[C@@](O)(C(=O)OC)C(=O)N2C1c1ccccc1 (some centres undefined),Potency,[1],inactive
same,Potency,[2],3.98 µM (active)
same,"activity change, negative = inhibition",[2],-19% [at 11.4 µM] (inactive)
same,"activity change, positive = activation",[3],-79.4% [at 11.4 µM] (inactive)
same,Potency,[4],inactive
same,Potency,[5],inactive
C/C(CCN1CCCCc2nc(C)c(C)cc21)=N\O[C@@H](C)c1cc(-c2c(C)cc(C)cc2C)no1,Potency,[1],2.51 µM (active)
same,Potency,[2],3.98 µM (active)
same,"activity change, positive = activation",[3],-65.9% [at 11.4 µM] (inactive)
